Screens (PubChem)
EWS-Fli inh: EWS/Fli-driven NR0B1 reporter inhibitors, primary screen, A673 cells, NR0B1 luciferase, luminescence, MLPCN library; viability-normalised; 350,000 compounds, 0.67% hits; inhibition, % at 12.6 µM;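 active means mean inhibition of at least 50% after viability correction, with every replicate also passing that limit; inconclusive means mean reaches 50% but only one of two replicates passes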;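 further: firefly luciferase signal divided by Alamar Blue viability fluorescence both relative to DMSO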
PAX8 reporter: inhibitors of PAX8-driven TPO luciferase reporter, primary screen, RMG-I cells, single concentration; SteadyGlo, 24 h; inhibition, % at 12.6 µM; 360,000 compounds, 1.2% hits; AID 652154, 2013;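 active means mean replicate inhibition at least 60% with every replicate also reaching 60%; inconclusive means only one of the two criteria is met; inactive means mean below 60% and not all replicates reaching 60%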;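 further: luciferase light reporting Pax8 driven TPO promoter activity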
TRPM1 prom inh: inhibitors of MITF-dependent TRPM1 promoter reporter, primary screen, cell-based, SK-MEL-5, single point, luciferase; SK-MEL-5 TRPM1 promoter luciferase, 24 h; inhibition, % at 12.5 µM; 330,000 compounds, 0.83% hits;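 active means mean inhibition across replicates of 60% or more, whatever share of single replicates reaches that level; inconclusive means some that reach 60%, reason not given; inactive means mean inhibition across replicates below 60%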
LGR2 antag: inhibitors of bursicon-induced LGR2 CRE-luciferase signal, primary screen, cell-based, HEK293, CRE-luciferase reporter, bursicon stimulation; AID 720647, 2013; bursicon-stimulated, 4 h; inhibition, % at 9.99 µM; 380,000 compounds, 0.35% hits;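 active means drop in luminescence signal, shown as inhibition above about 50% in the replicate tests, limit read from the data, passing the limit was not always enough; inconclusive means probably only some replicates passing the limit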;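 further: agonist challenge used bursicon conditioned medium at about half maximal strength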
Shn3 inh set2: reduction of Shn3 3'UTR firefly luciferase signal, primary screen, Schnurri-3 inhibitor project, cell-based, Clone20 osteoblasts, set 2 | 360,000 compounds, 0.52% hits | AID 588674, 2011 | Clone20 osteoblast Shn3 3'UTR firefly luciferase, 24 h | inhibition, % at 12.5 µM;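 active means mean inhibition of at least 75% with every replicate also reaching 75%; inconclusive means mean inhibition at least 75% but some replicate below; inactive means mean inhibition below 75%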
LMP1 NFkB inh: EBV LMP1-driven NF-kappaB luciferase reporter inhibitors, primary screen, cell-based, luminescence, single point | LMP1-induced NF-kappaB luciferase reporter cells | inhibition, % at 12.5 µM | 350,000 compounds, 0.69% hits; in the data active means inhibition above about 41%; inconclusive means no clear call, values can overlap the other calls
A number is an active result; i = inactive; ? = inconclusive; nt = no result given; ! = repeats disagree. Shown are actives, neighbours in structure and some others; about 2.2% of the full set was active somewhere.

SMILES | EWS-Fli inh | PAX8 reporter | TRPM1 prom inh | LGR2 antag | Shn3 inh set2 | LMP1 NFkB inh
C[C@@H]1CN([C@H](C)CO)C(=O)c2cc(C#CC3(O)CCCC3)cnc2O[C@@H]1CN(C)C(=O)C1CCOCC1 | i | i | nt | i | nt | nt
CC(C)N(C(=O)c1sc2cc([N+](=O)[O-])ccc2c1Cl)C(C)C | nt | i | i | nt | i | i
COc1cccc(CN2[C@@H]3CN(C(=O)CC(F)(F)F)c4ccccc4[C@@H]3[C@@H]2CO)c1 | i | i | nt | i | nt | nt
C[C@H]1CN([C@@H](C)CO)C(=O)Cc2cc(NC(=O)CCCCCC(=O)Nc3ccccc3N)ccc2O[C@H]1CN(C)CC1CCCCC1 | 60 | i | nt | i | nt | nt
CC(C)C#Cc1cnc2c(c1)C(=O)N([C@H](C)CO)C[C@@H](C)[C@H](CN(C)Cc1ccccn1)O2 | i | i | nt | i | nt | nt
Nc1ncnc2nc[nH]c12 | i | i | i | i | i | 59!
Cc1noc(C)c1NC(=O)Nc1ccc2c(c1)C(=O)N([C@@H](C)CO)C[C@H](C)[C@@H](CN(C)CC1CC1)OCCCC[C@H](C)O2 | nt | i | nt | i | nt | nt
C[C@@H]1CCCCO[C@H](CN(C)Cc2ccc(C(F)(F)F)cc2)[C@H](C)CN([C@@H](C)CO)C(=O)c2cc(NS(=O)(=O)c3ccccc3)ccc2O1 | i | i | nt | i | nt | nt
CCNC(=O)C[C@@H]1CC[C@@H]2[C@H](COc3ccc(NC(=O)Nc4cccc(F)c4)cc3C(=O)N2C)O1 | i | i | nt | i | nt | nt
Cc1ccc(NC(=S)N/N=C/c2ccc([N+](=O)[O-])s2)cc1 | i | i | 69.9 | i | i | i
CCOc1ccc(C(=O)NCc2ccccc2)cc1Br | i | 79.0 | i | i | i | i
C[C@@H]1CCCCO[C@@H](CN(C)Cc2ccc(C(F)(F)F)cc2)[C@@H](C)CN([C@@H](C)CO)C(=O)c2cc(NC(=O)c3ccccc3)ccc2O1 | i | i | nt | i | nt | nt
Cc1ccc(CCc2nnc(SCC(=O)Nc3cccc(Cl)c3)n2-c2ccccc2)o1 | i | 91 | i | i | i | i
Cc1ccc(CS(=O)(=O)c2ncc(Cl)c(C(=O)Nc3ccc(OC(F)F)cc3)n2)cc1 | i | i | 81.5 | i | 94.3 | ?
C[C@@H]1CN([C@@H](C)CO)C(=O)Cc2cc(NC(=O)Nc3ccc(C(F)(F)F)cc3)ccc2O[C@@H]1CN(C)C(=O)NC1CCCCC1 | 58.5 | i | nt | i | nt | nt
O=C(C[C@H]1CC[C@@H](NC(=O)c2cccnc2)[C@@H](CO)O1)NCc1ccncn1 | i | i | nt | i | nt | nt
C[C@@H]1CN([C@@H](C)CO)S(=O)(=O)c2ccc(-c3ccc(C(=O)N(C)C)cc3)cc2O[C@H]1CN(C)C(=O)C1CCCCC1 | i | nt | nt | i | nt | nt
Cn1c(CSc2nc3ccccc3n2C)nc2ccccc21 | nt | i | i | nt | i | i
CCCN1C(=O)C2(SC(NC(C)=O)=NN2C(C)=O)c2cc(C)cc(C)c21 (configuration not stated) | i | i | i | i | nt | 54
CCc1cc(-c2n[nH]c(C)c2-c2nc3ccccc3n2C)c(O)cc1O | i | 120 | i | i | i | i
C[C@H](CO)N1C[C@H](C)[C@H](CN(C)C(=O)c2ccc3c(c2)OCO3)Oc2ncc(/C=C/c3ccccc3)cc2C1=O | i | i | nt | i | nt | nt
Cc1ccccc1Cn1cnc2ccccc2c1=O | i | 160 | i | i | i | i
CCc1nnc(NC(=O)c2nc(Cl)ccc2Cl)s1 | nt | i | i | i | i | i
O=C(N/N=C/c1cccc2cccnc12)c1ccccc1O | i | i | 69 | i | 92 | i
C[C@@H]1CN([C@H](C)CO)C(=O)c2cc(NC(=O)Cc3ccccc3)ccc2O[C@@H](C)CCCCO[C@@H]1CN(C)Cc1ccc(C(F)(F)F)cc1 | i | 87.2 | nt | i | nt | nt
SMILES | EWS-Fli inh | PAX8 reporter | TRPM1 prom inh | LGR2 antag | Shn3 inh set2 | LMP1 NFkB inh
COc1ccc([C@@H]2C[C@H]3CN(c4ccccc4)C(=O)[C@]34CCCN24)c(OC)c1OC | i | i | i | i | i | i
COc1cccc(CNC(=O)COC(=O)c2cc([N+](=O)[O-])ccc2N2CCCC2)c1 | i | i | i | i | i | 71.3
OC1c2cc(Br)ccc2N=C2CCCCCN21 (configuration not stated) | i | 70 | nt | i | i | nt
CCC(=O)Nc1ccc2c(c1)OC[C@H](C)N(C(=O)NC(C)C)C[C@H](C)[C@H](OC)CN(C)C2=O | i | i | nt | i | nt | nt
Cc1cc(Nc2cccc([N+](=O)[O-])c2)n2c(nc3ccccc32)c1C#N | nt | nt | 76 | i | ? | 50
COc1ccc(NS(=O)(=O)c2ccc(-c3cnc(C4CC4)o3)cc2)cc1OC | ? | i | i | i | i | i
Cc1ccc(S(=O)(=O)N2C[C@@H]3CCCC[C@@H]3[C@@H](C)[C@H]2c2cn(Cc3ccccc3)c3ncccc23)cc1 | i | ? | i | i | 89 | i
COc1cc(C(=O)Oc2ccccc2/C=N/NC(=O)c2ccc(C)c(Cl)c2)cc(OC)c1OC | nt | i | i | i | i | 57
C=CCNC(=O)[C@H]1[C@@H]2C(=O)O[C@@H](c3ccccc3)[C@@H](c3ccccc3)N2[C@@H](c2ccccc2OCCO)[C@]12C(=O)Nc1ccc(C#CC3(O)CCCCCC3)cc12 | i | 99 | nt | nt | nt | nt
N#CC1C=Cc2ccccc2N1C(=O)c1ccccc1 (configuration not stated) | i | i | i | i | i | i
C[C@@H]1CCCCO[C@@H](CN(C)Cc2ccc3c(c2)OCO3)[C@@H](C)CN([C@H](C)CO)C(=O)c2cc(NC(=O)Nc3ccc(F)cc3)ccc2O1 | i | i | nt | i | nt | nt
C[C@@H]1CCCCO[C@@H](CN(C)C(=O)c2ccncc2)[C@@H](C)CN([C@H](C)CO)C(=O)c2cc(NC(=O)NC3CCCCC3)ccc2O1 | i | i | nt | i | nt | nt
CN1CCN(C(=O)C[C@H]2CC[C@H]3[C@H](COc4ccc(NC(=O)C5CCCCC5)cc4C(=O)N3C)O2)CC1 | i | i | nt | i | nt | nt
COc1ccc(NC(=O)Nc2ccc3c(c2)C(=O)N([C@H](C)CO)C[C@@H](C)[C@@H](CN(C)S(=O)(=O)c2cn(C)cn2)O3)cc1 | i | nt | nt | i | nt | nt
C[C@@H]1CN([C@H](C)CO)S(=O)(=O)c2ccc(C#Cc3ccc(F)cc3)cc2O[C@@H]1CN(C)C(=O)NC1CCCC1 | i | nt | nt | i | nt | nt
COc1cccc(S(=O)(=O)Nc2ccc3c(c2)[C@H]2C[C@H](CC(=O)NCc4ccc(Cl)cc4)O[C@@H](CO)[C@H]2O3)c1 | i | i | nt | i | nt | nt
COc1ccccc1-c1ccc2n(c1=O)C[C@@H]1[C@@H](CO)[C@H](C(=O)NCc3ccccc3F)N[C@H]21 | i | i | nt | i | nt | nt
O=C(Nc1nc(-c2ccccn2)cs1)c1ccc(F)c(S(=O)(=O)N2CCOCC2)c1 | i | 84 | 67 | i | 94 | i
CC(C)c1ccc(/C=C/C(=O)N2CCc3ccccc3C2)cc1 | i | 67.1 | i | i | i | i
Cc1ccc(CCNC(=O)CCc2nc3ccccc3[nH]2)cc1 | i | i | i | i | i | 57
COc1ccc(NC(=O)Nc2ccc3c(c2)CC(=O)N([C@H](C)CO)C[C@@H](C)[C@H](CN(C)Cc2ccc(C(=O)O)cc2)O3)cc1 | i | nt | nt | i | nt | nt
CCCC(=O)NCCc1nc2ccccc2n1C | nt | i | i | nt | i | i
C[C@@H]1CN([C@@H](C)CO)C(=O)c2cc(NC(=O)CCC(F)(F)F)ccc2O[C@@H](C)CCCCO[C@H]1CN(C)Cc1ccc(C(F)(F)F)cc1 | i | 75.4 | nt | i | nt | nt
CO[C@@H]1CN(C)C(=O)c2cc(NS(=O)(=O)c3ccccc3)ccc2OC[C@H](C)NC[C@@H]1C | i | i | nt | i | nt | nt
